Measured values from PubChem BioAssay.
Values joined by “and” are separate entries in the source; they are usually repeats but may differ in a detail not shown here. Equal entries are not always repeated. Active and inactive are the calls of the source. The rule behind the calls is not given here.

Molecular target: Pantothenate synthetase (Mycobacterium tuberculosis (strain ATCC 25618 / H37Rv)) (UniProt P9WIL5)
Sequence (P9WIL5 whole entry, looked up): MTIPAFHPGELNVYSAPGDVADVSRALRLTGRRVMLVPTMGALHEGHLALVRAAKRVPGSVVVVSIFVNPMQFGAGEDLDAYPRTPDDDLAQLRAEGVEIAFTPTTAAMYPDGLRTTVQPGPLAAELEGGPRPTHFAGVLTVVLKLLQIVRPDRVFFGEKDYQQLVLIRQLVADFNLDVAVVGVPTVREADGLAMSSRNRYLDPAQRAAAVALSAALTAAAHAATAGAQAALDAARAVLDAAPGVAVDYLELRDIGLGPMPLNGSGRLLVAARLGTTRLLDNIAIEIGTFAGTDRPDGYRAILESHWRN
Test: Recombinant Mtb pantothenate synthetase (PanC) inhibitors, coupled enzyme, confirmatory (AID 375);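 note: 0% = full reaction with vehicle and 100% = no enzyme background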
Details: coupled enzyme assay; at 10 µM, stronger effect = higher value
For `O=C(NC1CCCCCCC1)C1CCN(c2nc3ccccc3o2)CC1`, the inhibition was 3% (inactive). With `CCOC(=O)c1[nH]c2ccc(OC)cc2c1NC(=O)CCN1CCC(C)CC1` the inhibition was 0% (inactive). With `Cc1cc(C)n(Cc2nc3ccccc3n2C)n1` the inhibition was 0% (inactive). For `COC(=O)CN1C(=O)C2(C(C#N)=C(N)Oc3c2c(C)nn3-c2ccccc2)c2ccccc21` (stereo not given), the inhibition was 3% (inactive). In the case of `Cc1[nH]c2ccccc2c1Cc1nnc(SCC(=O)NCc2ccco2)o1`, the inhibition is reported as 1% (inactive). In the case of `C[N+]1(C)[C@@H]2CC[C@H]1CC(OC(=O)C(CO)c1ccccc1)C2` (stereo not given in full), the inhibition is reported as 6% (inactive) and 13% (inactive). With `COc1ccc2[nH]cc(CCN(C)C)c2c1` the inhibition was 0% (inactive). For `Cc1ccc(C(=O)N2CCCC(c3nc4c(nnn4Cc4ccccc4)c(=O)[nH]3)C2)cc1` (stereo not given), the inhibition was 1% (inactive). For `Oc1ccccc1C1=Nc2nc3ccccc3n2C(c2ccccc2)C1` (stereo not given), the inhibition was 0% (inactive). With `CCC(COC(=O)c1cc(OC)c(OC)c(OC)c1)(c1ccccc1)N(C)C` (stereo not given) the inhibition was 2% (inactive). In the case of `COC(=O)/C=c1/s/c(=C(/C#N)C(=O)N2CCOCC2)n(-c2ccccc2)c1=O`, the inhibition is reported as 4% (inactive). With `COc1ccccc1N1CCN(C(=O)c2ccc3nc(-c4ccco4)c(-c4ccco4)nc3c2)CC1` the inhibition was 9% (inactive). For `COc1ccc(C(=O)N2CCCC2=O)cc1`, the inhibition was 10% (inactive). In the case of `O=C1CC(c2ccco2)CC(O)=C1C=NCC1NCCc2ccccc21` (stereo not given), the inhibition is reported as 0% (inactive). For `CCCCC(=NCCO)C1=C(O)C(C(=O)OC)C(C)(C)CC1=O` (stereo not given), the inhibition was 8% (inactive). For `CCOC(=O)c1[nH]c(C)c(C(=O)NCc2ccccn2)c1C`, the inhibition was 0% (inactive). With `CC1(C)CN=C(N2CCN(c3ncnc4sc5c(c34)CCCC5)CC2)S1` the inhibition was 0% (inactive). For `COCCN1C=C(C(=O)OC)C(c2cc3c(cc2Br)OCO3)C(C(=O)OC)=C1`, the inhibition was 0% (inactive). In the case of `CCN1CCN(CCCNC(=O)c2cn(CCOC)c(=O)c3c2c2ccccc2n3C)CC1`, the inhibition is reported as 0% (inactive). For `CC[C@@H]1C(=O)OC[C@@H]1Cc1cncn1C`, the inhibition was 0% (inactive). With `CC(=O)NC1(C(F)(F)F)NC(=O)N(CC(C)C)C1=O` (stereo not given) the inhibition was 0% (inactive).

System: not listed separately
Test: reducers of endogenous Her2 protein level, primary screen, SKBR3 breast tumor cells, AlphaScreen, ATP viability (AID 461);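 note: percent of carrier control wells set as 100% viability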
Details: 18-24 h, measured here: SKBR3 viability, ATP luminescence, at 10 µM
`CC(C)N(CCC(C(N)=O)(c1ccccc1)c1ccccn1)C(C)C` (stereo not given) gave a viability of 85%. With `C[N+]1(C)CCc2cc3c(cc2[C@H]1[C@@H]1OC(=O)c2c1ccc1c2OCO1)OCO3` the viability was 89.5%. `c1ccc2c(c1)OCC(C1=NCCN1)O2` (stereo not given) showed a viability of 104%. `COc1ccc(OC)c(C(O)C(C)N)c1` (stereo not given) showed a viability of 104%. In the case of `C[N+]1(C)[C@@H]2CC[C@H]1CC(OC(=O)C(CO)c1ccccc1)C2` (stereo not given in full), the viability is reported as 97.5% and 140%. Compound `COc1ccc2[nH]cc(CCN(C)C)c2c1` has a viability of 108%. `CCC(COC(=O)c1cc(OC)c(OC)c(OC)c1)(c1ccccc1)N(C)C` (stereo not given) gave a viability of 87.5%. In the case of `COc1ccc(C(=O)N2CCCC2=O)cc1`, the viability is reported as 110%. Work on `CC[C@@H]1C(=O)OC[C@@H]1Cc1cncn1C` yielded a viability of 94%.
